Assay [1] is described as follows: compounds binding Alexa647 anti-His antibody – biochemical, small-molecule microarray, 635 nm fluorescence, artefact control for SMM control protein annotation, primary screen (AID 1128).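 Also: score merges feature fluorescence with signal-to-noise for each printed compound spot.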 To be noted: higher = more signal.
Assay [2] has as its system Human papillomavirus type 1a E7 protein (residues 1-88). Briefly: HPV1a E7 small-molecule binders, primary screen, biochemical, small-molecule microarray, residues 1-88, 635 nm (AID 1129). The conditions noted are these: small-molecule microarray binding, fluorescence 635 nm; higher = more signal.
Assay [3] concerns the target Focal adhesion kinase 1 (Homo sapiens) (UniProt Q05397). The assay can be described thus: PTK2 protein binding on printed compound slides – biochemical, small-molecule microarray, 635/667 nm fluorescence, BSA, DTT, primary screen (AID 1130).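 Also: composite of spot emission at 667 nm and signal to noise over triplicate slides.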 To be noted: 635 nm fluorescence, higher = more signal.
In assay [4] the test system is Fibrinogen (Alexa647-labelled). The assay can be described thus: Alexa647-fibrinogen binding to printed small molecules – biochemical, small-molecule microarray, 635/667 nm fluorescence, artefact control for SMM control-protein annotation, profiling panel (AID 1131).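 Also: z-score merges 667 nm fluorescence with per-spot signal-to-noise over triplicate slides.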 The conditions noted are these: fibrinogen-A647 binding fluorescence, higher = more signal.
The target in assay [5] is Follistatin (Homo sapiens) (UniProt P19883). Briefly: FST protein binding to printed compounds – biochemical, small-molecule microarray, 635/667 nm fluorescence, primary screen (AID 1132). The conditions noted are these: 635 nm fluorescence, higher = more signal.
Assay [6] concerns the target Fibroblast growth factor 2 (Homo sapiens) (UniProt P09038). The assay can be described thus: basic fibroblast growth factor binding to printed compounds – biochemical, small-molecule microarray, 635/667 nm fluorescence, primary screen (AID 1133). To be noted: FGF2, fluorescence 635/667, higher = more signal.
Assay [7] can be described thus: JC-1 mitochondrial potential readout, lung cancer cells – cell-based, A549, JC-1 fluorescence, basal, 24 h, 100 nL, profiling panel (AID 1138).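 Also: A549 lung adenocarcinoma cells under basal conditions with no added stimulus; test concentration not given here.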 To be noted: higher = more signal.
In assay [8] the test system is Lefty1. The assay can be described thus: Lefty1 protein binding to printed compounds – biochemical, small-molecule microarray, 635/667 nm fluorescence, primary screen (AID 1139). The conditions noted are these: fluorescence 635/667, higher = more signal.
The test system of assay [9] is wheat germ agglutinin (Triticum aestivum), Alexa647-labelled. The assay can be described thus: Alexa647-WGA lectin binding to printed small molecules – biochemical, small-molecule microarray, 635/667 nm fluorescence, artefact control for SMM control-protein annotation, profiling panel (AID 1140).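 Also: score merges 667 nm feature emission with signal to noise over triplicate slides.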 The conditions noted are these: WGA-A647 binding, 635 nm fluorescence, higher = more signal.

In assay [10] the target is Luciferin 4-monooxygenase (Photinus pyralis) (UniProt P08659). The assay can be described thus: inhibition of purified Photinus pyralis luciferase – biochemical, luminescence, purified enzyme, 2006 set, primary screen (AID 1141).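 Also: cell-free assay with purified firefly luciferase at 100 ng per well in PBS; test concentration not given here.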 The conditions noted are these: purified firefly luciferase, SteadyGlo luminescence, 30 min; higher = more signal, called active from +8 up or from −8 down.

Assay [11] relates to Wnt5a (protein binding on small-molecule microarray). The assay can be described thus: small molecules binding Wnt5a protein – biophysical, small-molecule microarray, 635/667 nm fluorescence, primary screen (AID 1142).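 Also: fluorescence read at 667 nm with signal to noise per printed feature.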 The conditions noted are these: 635 nm fluorescence, higher = more signal.
Assay [12] can be described thus: ATP-based viability of Huh7 replicon cells – cell-based, CellTiter-Glo luminescence, basal, 48 h, cytotoxicity control for HCV replication inhibitor project, primary screen (AID 1143).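 Also: Huh7 hepatoma cells carrying a hepatitis C replication reporter with no stimulus; test concentration not given here.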 To be noted: higher = more signal, called active from +8 up or from −8 down. (In general: A replicon is a self-replicating genome or part of one, used to study replication in cells.)

Assay [13] in a line: Pseudomonas biofilm growth suppression – PAO1 strain, BacTiter-Glo luminescence, LB-PBS, primary screen (AID 1144). The conditions noted are these: P. aeruginosa PAO1 biofilm, 12 h, higher = more signal.
Assay [14] in a line: basal CRE-LacZ reporter activity in PC12 – cell-based, unstimulated, primary screen (AID 1145). The conditions noted are these: no forskolin, luminescence, 4.5 h, higher = more signal, called active from +8 up or from −8 down.
Assay [15] is described as follows: forskolin-driven CRE-LacZ activity in PC12 – cell-based, CRE-LacZ reporter, forskolin-stimulated, primary screen (AID 1146).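 Also: PC12 cells with 6xCRE LacZ reporter stimulated by forskolin 10 µM; beta-galactosidase reporter signal reflecting CREB driven transcription.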 To be noted: luminescence, 4.5 h, higher = more signal, called active from +8 up or from −8 down.
Assay [16] addresses Streptavidin (Streptomyces avidinii) (UniProt P22629). The assay can be described thus: compounds binding control protein streptavidin – biophysical, small-molecule microarray, 635/667 nm fluorescence, artefact control for SMM compound annotation, primary screen (AID 1147).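 Also: signal reflects streptavidin binding to arrayed compounds as a control protein.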 The conditions noted are these: higher = more signal.
Assay [17] is described as follows: probe aInhba binding on compound microarray – biochemical, small-molecule microarray, 635/667 nm fluorescence, primary screen (AID 1148).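 Also: score merges 667nm spot fluorescence with signal-to-noise for antibody binding to printed compounds.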 To be noted: higher = more signal.
Assay [18] deals with Torsin-1A (Homo sapiens) (UniProt O14656). The assay can be described thus: TOR1A wild-type binding on microarray – cell lysate, small-molecule microarray, lysate, 635/667 nm, primary screen (AID 1149). The conditions noted are these: COS7 hTOR1A-WT lysate, 635 nm fluorescence, higher = more signal.
Assay [19] shares this target. Briefly: torsin A mutant lysate binding on microarrays – cell lysate, small-molecule microarray, COS7 lysate, 635/667 nm fluorescence, primary screen (AID 1150).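 Also: score pools 667 nm emission and signal to noise measuring lysate protein binding.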 The conditions noted are these: COS7 hTOR1A mutant lysate, 635 nm fluorescence, higher = more signal.
Assay [20] concerns Sonic hedgehog protein (Shh). Briefly: Sonic hedgehog microarray binding compounds – biochemical, small-molecule microarray, 635/667 nm fluorescence, primary screen (AID 1151).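 Also: Shh protein binding to compounds spotted on small-molecule microarray slides; score combines spot fluorescence intensity with signal-to-noise across triplicate slides.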 To be noted: 635 nm fluorescence, higher = more signal.

Five compounds from PubChem BioAssay can be followed below.

Calls of active or inactive are those of the source. Unless noted, no rule for the calls is given here.

Sequence of Fibroblast growth factor 2 (Homo sapiens) (P09038 whole entry, looked up): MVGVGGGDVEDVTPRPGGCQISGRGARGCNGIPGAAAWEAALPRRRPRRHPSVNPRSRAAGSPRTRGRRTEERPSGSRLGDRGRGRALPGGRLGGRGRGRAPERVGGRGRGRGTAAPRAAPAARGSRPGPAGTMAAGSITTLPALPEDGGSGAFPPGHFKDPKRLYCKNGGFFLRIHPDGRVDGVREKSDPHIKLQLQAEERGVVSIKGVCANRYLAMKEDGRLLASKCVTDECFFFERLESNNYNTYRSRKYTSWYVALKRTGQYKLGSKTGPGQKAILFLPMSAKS
Sequence of Luciferin 4-monooxygenase (Photinus pyralis) (P08659 whole entry, looked up): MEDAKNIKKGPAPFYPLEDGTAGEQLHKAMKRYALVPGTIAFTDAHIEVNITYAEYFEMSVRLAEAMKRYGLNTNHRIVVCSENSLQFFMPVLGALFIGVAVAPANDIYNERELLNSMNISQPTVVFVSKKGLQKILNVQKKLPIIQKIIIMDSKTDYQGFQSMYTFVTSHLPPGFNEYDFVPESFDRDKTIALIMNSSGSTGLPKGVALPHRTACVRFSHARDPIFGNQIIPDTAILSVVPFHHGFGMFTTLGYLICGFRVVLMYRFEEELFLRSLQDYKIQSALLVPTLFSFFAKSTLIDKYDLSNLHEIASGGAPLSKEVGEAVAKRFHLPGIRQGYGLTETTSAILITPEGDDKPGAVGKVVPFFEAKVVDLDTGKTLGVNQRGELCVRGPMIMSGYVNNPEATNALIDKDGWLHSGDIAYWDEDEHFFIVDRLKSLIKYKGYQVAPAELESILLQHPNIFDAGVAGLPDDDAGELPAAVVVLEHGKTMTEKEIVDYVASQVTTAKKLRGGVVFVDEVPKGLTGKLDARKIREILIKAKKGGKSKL
Sequence of Focal adhesion kinase 1 (Homo sapiens) (Q05397 whole entry, looked up): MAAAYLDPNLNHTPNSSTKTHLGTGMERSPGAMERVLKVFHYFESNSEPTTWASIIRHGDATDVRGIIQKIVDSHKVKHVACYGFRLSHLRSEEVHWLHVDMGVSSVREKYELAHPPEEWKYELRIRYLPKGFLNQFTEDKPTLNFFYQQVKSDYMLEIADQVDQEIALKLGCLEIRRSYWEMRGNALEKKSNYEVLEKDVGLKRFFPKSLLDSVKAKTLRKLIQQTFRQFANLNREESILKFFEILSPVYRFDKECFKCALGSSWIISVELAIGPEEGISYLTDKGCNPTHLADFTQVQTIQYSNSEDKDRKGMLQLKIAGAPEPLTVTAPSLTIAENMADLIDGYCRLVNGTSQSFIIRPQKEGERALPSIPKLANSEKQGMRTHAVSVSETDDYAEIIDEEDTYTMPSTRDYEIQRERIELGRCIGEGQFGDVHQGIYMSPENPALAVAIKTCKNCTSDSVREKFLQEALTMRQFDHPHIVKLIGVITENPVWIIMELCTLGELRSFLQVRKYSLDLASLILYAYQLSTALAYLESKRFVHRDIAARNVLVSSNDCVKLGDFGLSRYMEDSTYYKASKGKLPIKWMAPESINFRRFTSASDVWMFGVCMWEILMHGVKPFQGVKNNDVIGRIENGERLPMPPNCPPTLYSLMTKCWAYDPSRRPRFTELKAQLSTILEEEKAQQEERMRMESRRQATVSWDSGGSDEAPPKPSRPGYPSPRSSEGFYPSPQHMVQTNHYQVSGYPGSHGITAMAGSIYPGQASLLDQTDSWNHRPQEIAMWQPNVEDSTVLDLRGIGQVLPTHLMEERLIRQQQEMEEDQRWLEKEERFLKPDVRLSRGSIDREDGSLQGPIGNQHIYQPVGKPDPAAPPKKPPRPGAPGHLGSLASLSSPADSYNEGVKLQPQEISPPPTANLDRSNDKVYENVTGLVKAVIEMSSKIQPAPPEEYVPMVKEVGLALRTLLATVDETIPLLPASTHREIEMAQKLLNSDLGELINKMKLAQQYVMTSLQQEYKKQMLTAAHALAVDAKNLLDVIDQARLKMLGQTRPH
Sequence of Torsin-1A (Homo sapiens) (O14656 whole entry, looked up): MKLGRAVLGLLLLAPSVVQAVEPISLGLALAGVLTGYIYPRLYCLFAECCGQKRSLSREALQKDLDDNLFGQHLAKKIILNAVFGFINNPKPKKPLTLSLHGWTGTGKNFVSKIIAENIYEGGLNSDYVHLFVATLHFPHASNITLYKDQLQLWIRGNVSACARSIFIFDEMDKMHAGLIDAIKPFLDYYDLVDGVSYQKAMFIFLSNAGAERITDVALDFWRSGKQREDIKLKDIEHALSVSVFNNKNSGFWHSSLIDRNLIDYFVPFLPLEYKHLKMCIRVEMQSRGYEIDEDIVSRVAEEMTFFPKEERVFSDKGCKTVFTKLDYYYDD
Sequence of Streptavidin (Streptomyces avidinii) (P22629 whole entry, looked up): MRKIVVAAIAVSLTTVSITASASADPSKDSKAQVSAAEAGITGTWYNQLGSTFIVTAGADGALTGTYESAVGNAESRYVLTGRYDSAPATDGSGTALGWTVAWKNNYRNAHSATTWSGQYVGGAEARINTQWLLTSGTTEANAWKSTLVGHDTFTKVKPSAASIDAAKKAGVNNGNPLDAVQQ
Sequence of Follistatin (Homo sapiens) (P19883 whole entry, looked up): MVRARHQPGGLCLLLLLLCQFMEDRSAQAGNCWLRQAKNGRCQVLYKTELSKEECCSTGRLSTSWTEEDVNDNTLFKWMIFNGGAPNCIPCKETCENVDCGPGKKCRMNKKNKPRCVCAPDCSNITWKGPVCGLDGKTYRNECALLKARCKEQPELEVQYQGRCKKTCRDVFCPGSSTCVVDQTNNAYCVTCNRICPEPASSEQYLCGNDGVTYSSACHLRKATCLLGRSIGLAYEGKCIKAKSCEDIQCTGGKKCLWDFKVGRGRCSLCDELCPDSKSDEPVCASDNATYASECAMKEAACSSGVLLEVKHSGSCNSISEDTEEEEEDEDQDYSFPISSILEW

With `C=C(COC)/C(=C/C[C@@H](OC(=O)c1ccncc1)c1cccc(OCCO)c1)c1cnc2ccccc2c1`, the composite z-score stood at 2.26 in assay [1]; 1.17 in assay [2]; 0.191 in [3]; 0.922 in assay [4]; 1.48 in [5]; 1.68 in [6]. Moreover, the composite z-score in assay [8] worked out at 1.64; in assay [9], 1.55; in assay [11] it was 0.381; in [16], 2.64; in assay [17], 0.248; in assay [18] it was 1.16. Further, the values for the composite z-score in assay [19] and in assay [20] were 2.74 and 2.3, respectively. For the same compound, the z-score in assay [7] is 0.746; in [10], -1.68 (inactive); in assay [12], -8.02 (active); in assay [13], -0.639 (inactive); in assay [14], 12.6 (active); in [15] it was 0.818 (inactive).
As to `CCCN1C(=O)[C@]2(Cc3ccccc3)N=C(c3ccc(OCCCO)cc3)O[C@@H]2c2ccccc21`, the composite z-score was found to be 1.9 in assay [1]; 1.22 in [2]; 0.0605 in assay [3]; 0.962 in assay [4]; 1.46 in assay [5]; 1.63 in assay [6]. In addition, the composite z-score came out at 0.951 in [8]; 0.751 in assay [9]; 1.19 in assay [11]; 0.501 in assay [16]; 0.872 in assay [17]; 0.317 in assay [18]. For the same compound, the composite z-score was found to be 0.773 in assay [19] and 1.84 in assay [20]. In addition, the z-score is 1.44 in assay [7]; -4.12 (inactive) in [10]; -5.27 (inactive) in assay [12]; -0.204 (inactive) in assay [13]; 1.04 (inactive) in assay [14]; -1.11 (inactive) in assay [15].
Take `CCOC(=O)C1=CC[C@@H](c2ccc([N+](=O)[O-])cc2)N(S(=O)(=O)c2ccc(C)cc2)[C@H]1c1ccccc1`: the composite z-score was 1.89 in assay [1]; 1.21 in [2]; 0.471 in [3]; 0.979 in [4]; 1.01 in assay [5]; 0.554 in [6]. Besides, the composite z-score in assay [8] was found to be 0.969; in [9], 0.695; in assay [11], 0.503; in assay [16] it was 1.57; in assay [17], 0.165; in assay [18], 0.149. For the same compound, the composite z-score in assay [19] is 0.763; in assay [20], 1.39. Besides, the z-score in assay [7] was 1.26; in [10] it was 1.94 (inactive); in [12] it was -1.36 (inactive); in [13], -0.41 (inactive); in assay [14], 0.182 (inactive); in assay [15] it was 0.147 (inactive).
As to `COC(=O)C(CC#Cc1ccc2c(c1)[C@]1(C(=O)N2)[C@H](C(=O)O)[C@H]2C(=O)O[C@H](c3ccccc3)[C@H](c3ccccc3)N2[C@@H]1c1ccccc1OCCO)C(=O)OC`, the composite z-score in [1] came to 2.8; in assay [2] it was 1.24; in assay [3], 0.712; in [4], 0.95; in assay [5] it was 1.18; in [6], 0.838. Besides, the composite z-score in assay [8] is 0.976; in [9] it was 1.18; in assay [11] it was 0.193; in assay [16], 0.678; in assay [17], 0.36; in assay [18] it was 1.04. Further, the values for the composite z-score in assay [19] and in [20] were 0.829 and 1.41, respectively. Besides, the z-score is -1.01 in assay [7]; -3.09 (inactive) in [10]; -1.66 (inactive) in [12]; -0.292 (inactive) in assay [13]; 0.899 (inactive) in [14]; 2.92 (inactive) in [15].
On to `CC(C)C(O)C1C=CC2C(=O)N(C)C(=O)C2N1Nc1ccccc1` (stereo not given), for which the composite z-score was found to be 0.932 in [1]; 1.14 in assay [2]; 0.746 in assay [3]; 0.78 in [4]; 0.828 in assay [5]; 0.0704 in [6]. Further, the composite z-score was -0.241 in assay [8]; 1.23 in [9]; 0.361 in assay [11]; 0.53 in [16]; 0.85 in assay [17]; 0.378 in [18]. The composite z-score was 0.597 in [19] and -0.361 in assay [20]. Besides, the z-score in [7] was -0.219; in assay [10], -0.968 (inactive); in assay [12], 1.03 (inactive); in assay [13] it was -1.04 (inactive); in assay [14], 0.0535 (inactive); in assay [15], -0.0784 (inactive).
